Drawing on PubChem BioAssay, this text covers z-score for 40 compounds.

A short description of one assay: Primary imaging screen for DUSP6 inhibitors that restore phospho-Erk in transfected HeLa cells, chemical complementation (AID 609). The settings on record: HeLa MKP-3 transfected, phospho-Erk imaging KS statistic; measured here: nuclear c-Myc green intensity z-score; at 10 µM; cells stimulated with TPA for 15 min.
Compound `O=S(=O)(/C=C/c1ccccc1)Nc1ccc2c(c1)OCO2` came in with a z-score of -2.

`Cn1c(=O)c2c3c(sc2n2c(SCC(=O)c4ccccc4)nnc12)COC(C)(C)C3` registered a z-score of -0.107. `COc1cccc(C2C(C(=O)c3sc(C)nc3C)=C(O)C(=O)N2CCN2CCOCC2)c1OC` (configuration not stated): the z-score amounted to 0.521.

Consider `NC(=O)C1CCN(C2OC(=O)c3ccccc32)CC1` (configuration not stated), for which the z-score stood at 0.288. Same read-out and setting: under `CCCCOC(=O)c1[nH]c(C)c(C(=O)OC)c1C` stands -1.07. On to `CCSc1nnc(NC(=O)C(C)(C(F)(F)F)C(F)(F)F)s1`, for which the z-score turned out to be 0.962.

`Cc1ccc(N2C(=O)CC3(CC4C=CC3C4)C2=O)cc1` (configuration not stated): the z-score is -0.359. Consider `Cn1c(NCC(O)c2ccccc2)nc2c1c(=O)n(Cc1ccc(Cl)cc1)c(=O)n2C` (configuration not stated), for which the z-score came out at 0.674.

For the compound `N#Cc1nc(-c2ccc(F)cc2)oc1N1CCCC1`, the z-score was found to be 1.06. On to `COC(=O)/C(C#N)=C1/SC=C(C)N1c1ccccc1`, for which the z-score is -1.23. The same measure, in the same setting: under `COc1ccc2nc(/N=C(\N)NC(=O)C(C)(C)C)nc(C)c2c1` stands -0.163. Compound `O=C(NCCCNCc1ccccc1)/C(=N\O)c1ccccc1` showed a z-score of 1.16.

Still in this assay, the particulars now being: HeLa MKP-3 transfected, phospho-Erk imaging KS statistic; measured here: nuclear pErk red intensity z-score; at 10 µM; stronger effect = higher value; cells stimulated with TPA for 15 min.
For the compound `COc1cccc(C(=O)OC2CCCN(C)C2)c1` (configuration not stated), the z-score amounted to 0.0712. `FC(F)(F)c1cccc(N2CCc3cn[nH]c32)c1` registered a z-score of 0.248.

On to `Cc1cc(=O)oc(C)c1C(=O)NCCC1=CCCCC1`, for which the z-score amounted to 1.29. `COCCNC(=O)C(C#N)c1nc2ccccc2nc1N1CCN(Cc2ccc3c(c2)OCO3)CC1` (configuration not stated) had a z-score of 1.16. `Cc1cc(CC(=O)O)c(C)cc1CC(=O)O` returned a z-score of 1.23.

On to `Nc1nc2n(n1)C(c1cccs1)CC(c1ccc(F)cc1)N2` (configuration not stated), for which the z-score was -0.128. Same read-out and setting: in the case of `CCOC(=O)C1=Nc2ccccc2C1=[N+]=[N-]` it was 1.84; in that of `CCc1nc2c(sc3nc(N4CCOCC4)c4c(c32)CC(C)(C)OC4)c(=O)o1`, -1.15; in that of `CC(=O)/C(C#N)=C1\NC(=O)C(Cc2ccccc2Cl)S1` (configuration not stated), -0.594. On to `COC(=O)/C=c1/s/c(=C(\C#N)C(=O)NCc2ccco2)n(-c2ccccc2)c1=O`, for which the z-score was -0.453. Turning to `O=C(NCCCN1CCOCC1)C1(c2ccccc2)CCOCC1`, the z-score is -0.449.

In turn, `CCN(CC)CCN1C(=O)C(=O)/C(=C(/O)c2c(C)[nH]c(C(=O)OC)c2C)C1c1ccccc1` (configuration not stated) had a z-score of 0.24.

As for `Cc1ccc(S(=O)(=O)c2cc3c(=O)n4cccc(C)c4nc3n(CC3CCCO3)c2=N)cc1` (configuration not stated), the z-score was -1.24. `COC(=O)C(NC(=O)c1ccco1)(Nc1nc(C)cs1)C(F)(F)F` (configuration not stated) had a z-score of 1.38.

`CC(=O)C1=C(O)C(=O)N(c2ccc(Br)cn2)C1c1ccccc1F` (configuration not stated) showed a z-score of -1.31. On to `Cc1ccc(S(=O)(=O)N(CC(O)CN2CCOCC2)c2cc(Cl)ccc2Cl)cc1` (configuration not stated), for which the z-score worked out at 0.263. The compound `CCNC(=O)COn1c(SCC(=O)NCC)nc2ccccc2c1=O` came in with a z-score of 0.704. Compound `CCCOc1cccc(C2/C(=C(/O)c3ccc(F)cc3)C(=O)C(=O)N2CCN(C)C)c1` (configuration not stated) came in with a z-score of -0.732. Still for that read-out and setting: in the case of `Cc1ccc(N(CN2C(=O)C3CC=CCC3C2=O)C(=O)c2ccco2)cc1Cl` (configuration not stated) it was 0.302; in that of `O=c1[nH]cnc2c1cnn2Cc1ccccc1`, 0.288. Compound `COC(=O)C(NC(C)=O)(Nc1ccc(Br)cn1)C(F)(F)F` (configuration not stated) yielded a z-score of 0.74. The same measure, in the same setting: under `COC(=O)/C=c1/s/c(=C(/C#N)C(=O)N2CCCCC2)n(-c2ccccc2)c1=O` stands 0.258. Regarding `O=c1c2sc3nc(N4CCOCC4)c4c(c3c2ncn1Cc1ccco1)CCCC4`, the z-score turned out to be 0.589. The compound `COc1ccc(CC(=O)n2c(CC#N)nc3ccccc32)cc1OC` had a z-score of 0.813. For the compound `CCN(CC)CCN1C(=O)C(O)=C(C(=O)c2cc3ccccc3o2)C1c1cccnc1` (configuration not stated), the z-score was -0.061. `COc1ccc(CSc2nnc3n(C)c(=O)c4c5c(sc4n23)CCCC5)cc1`: the z-score is -1.27. `CC(NC(=O)Nc1cccnc1)(C(F)(F)F)C(F)(F)F` registered a z-score of 0.0759. On the same count and under the same terms, in the case of `CCOC(=O)CSc1nnc(C)c(=O)[nH]1` it was 1.49.

Take `O=S(=O)(/C=C/c1ccccc1)Nc1ccc2c(c1)OCO2`: the z-score was 0.714. `Cn1c(=O)c2c3c(sc2n2c(SCC(=O)c4ccccc4)nnc12)COC(C)(C)C3`: the z-score was -0.293. For `COc1cccc(C2C(C(=O)c3sc(C)nc3C)=C(O)C(=O)N2CCN2CCOCC2)c1OC` (configuration not stated), the z-score is 0.668. `NC(=O)C1CCN(C2OC(=O)c3ccccc32)CC1` (configuration not stated): the z-score was -0.804. As to `CCCCOC(=O)c1[nH]c(C)c(C(=O)OC)c1C`, the z-score is -0.474. Turning to `CCSc1nnc(NC(=O)C(C)(C(F)(F)F)C(F)(F)F)s1`, the z-score was -1.02. On to `Cc1ccc(N2C(=O)CC3(CC4C=CC3C4)C2=O)cc1` (configuration not stated), for which the z-score was -0.765. The same measure, in the same setting: in the case of `Cn1c(NCC(O)c2ccccc2)nc2c1c(=O)n(Cc1ccc(Cl)cc1)c(=O)n2C` (configuration not stated) it was -0.257; in that of `N#Cc1nc(-c2ccc(F)cc2)oc1N1CCCC1`, 0.859; in that of `COC(=O)/C(C#N)=C1/SC=C(C)N1c1ccccc1`, -0.208.

On to `COc1ccc2nc(/N=C(\N)NC(=O)C(C)(C)C)nc(C)c2c1`, for which the z-score was -0.285.

The compound `O=C(NCCCNCc1ccccc1)/C(=N\O)c1ccccc1` displayed a z-score of 0.402.
